# Bioassay records deposited in PubChem BioAssay by several laboratories.
# SENP6 block: blocks the human protease SENP6 | Q9GZR1 | inhibition, % at 10 µM | 330,000 tested, 1.8% active | Recombinant SENP6 catalytic domain, aminoluciferin luminescence | AID 2599;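 active means inhibition above about 50% at the single tested dose, limit read from the data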
# HSP90 refold inh: inhibitors of HSP90 luciferase refolding in rabbit reticulocyte lysate | AID 1789 | 290,000 tested, 0.91% active | inhibition, % at 5.6 µM | luciferase refolding luminescence, 3 h;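 active means inhibition above the screen-wide mean plus 3 SD, computed separately per campaign, cut at about 16% in these data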;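 further: inhibitors lower the luminescence because luciferase stays unfolded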
# SENP7 inh: inhibitors of human SENP7 protease; Q9BQF6; 330,000 tested, 1.5% active; inhibition, % at 5 µM; AID 434973; recombinant SENP7, Z-RLRGG-aminoluciferin luminescence, 40 min;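 active means inhibition above about 50% at the single test dose, limit read from the data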
# Platelet DG rel: platelet dense granule release activity. human platelet-rich plasma, SFLLRN dense granule ATP release, luminescence. inhibition, %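 (compounds screened at 7.5 µM in platelet-rich plasma)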. 300,000 tested, 0.22% active. AID 1663;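 active means mean replicate score, as percent of positive control, at or above 50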
# SENP8 block-1: blocks human SENP8 cleavage of Nedd8 substrate; 360,000 tested, 0.64% active; inhibition, % at 20 µM; recombinant SENP8, Nedd8 substrate fluorescence; AID 602440; Q96LD8; in the data active means inhibition mostly above about 40%, no sharp cut-off; inactive means mostly below about 27%
# SENP8 block-2: inhibitors of human SENP8 protease | AID 2540 | Q96LD8 | 330,000 tested, 1.2% active | purified SENP8, Z-RLRGG-aminoluciferin cleavage, luminescence | inhibition, % at 10 µM; in the data active means inhibition above about 50%
# HSP90 inh confirm: HSP90 inhibition, confirmation assay | inhibition, % at 5.9 µM | 2,300 tested, 64% active | AID 1846 | rabbit reticulocyte lysate, luciferase refolding luminescence, 3 h | shares compounds with HSP90 refold inh; in the data active means inhibition above about 18%
# luciferase ctr: firefly luciferase inhibition, HSP90 counter-screen; 2,300 tested, 48% active; inhibition, % at 5.9 µM; purified native firefly luciferase, luminescence; shares compounds with HSP90 refold inh;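 active means inhibition above the mean inhibition of all tested sample wells plus 3 SD, cut at about 10% in these data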
# Target sequence (P08659 whole entry, looked up): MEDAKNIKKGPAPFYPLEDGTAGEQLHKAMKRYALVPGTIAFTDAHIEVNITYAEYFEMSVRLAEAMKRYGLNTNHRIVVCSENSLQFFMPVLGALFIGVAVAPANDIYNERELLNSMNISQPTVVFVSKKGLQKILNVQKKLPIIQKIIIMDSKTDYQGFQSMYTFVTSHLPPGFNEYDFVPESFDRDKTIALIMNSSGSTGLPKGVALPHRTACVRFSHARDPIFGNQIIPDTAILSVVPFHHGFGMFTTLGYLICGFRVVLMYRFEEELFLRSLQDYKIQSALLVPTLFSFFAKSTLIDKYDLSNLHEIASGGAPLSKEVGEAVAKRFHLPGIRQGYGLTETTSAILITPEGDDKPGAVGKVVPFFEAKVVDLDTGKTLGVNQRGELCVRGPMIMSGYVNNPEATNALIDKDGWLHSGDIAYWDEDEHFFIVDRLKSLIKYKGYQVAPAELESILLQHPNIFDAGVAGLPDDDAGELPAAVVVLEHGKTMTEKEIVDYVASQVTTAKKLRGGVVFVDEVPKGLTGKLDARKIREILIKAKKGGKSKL
# SENP8 confirm: human SENP8 inhibition, confirmed | shares compounds with SENP7 inh | inhibition, % at 12.5 µM | AID 488912 | Recombinant SENP8, Z-RLRGG-aminoluciferin luminescence, 60 min | 6,200 tested, 40% active;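 active means mean inhibition across replicates above about 50%, limit read from the data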
# SENP6 conf: human SENP6 inhibition, confirmed; shares compounds with SENP7 inh; recombinant SENP6, Z-RLRGG-aminoluciferin luminescence; inhibition, % at 12.5 µM; 6,200 tested, 58% active
# SENP7 confirm: confirmation of human SENP7 protease inhibitors; shares compounds with SENP7 inh; inhibition, % at 12.5 µM; recombinant SENP7, Z-RLRGG-aminoluciferin luminescence, 40 min; AID 488917; 6,200 tested, 69% active
# Casp3 SENP sel: selectivity test for SENP inhibitors: human caspase-3 inhibition | shares compounds with SENP7 inh | purified caspase-3, Z-DEVD-aminoluciferin luminescence, 60 min | inhibition, % at 12.5 µM | 6,200 tested, 60% active | AID 488918;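 active means mean inhibition above about 50%, limit read from the data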
# SENP luc ctr: luminescence interference (SENP counter-screen); shares compounds with SENP7 inh; Pre-incubated SENP8/Z-RLRGG-aminoluciferin, luciferase luminescence interference; inhibition, % at 12.5 µM; 6,200 tested, 39% active;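 active means mean inhibition above about 50% when retested at one dose, limit read from the data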
# Numbers stand for hits; 0 = inactive; - = no result given. The list is not random: actives were taken first. Their share in the collection is about 2.8%.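 How the source made its calls, unless noted: active means mean inhibition above about 50% in the one-dose retest (limit read from the data); inactive means the rest.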
SMILES,SENP6 block,HSP90 refold inh,SENP7 inh,Platelet DG rel,SENP8 block-1,SENP8 block-2,HSP90 inh confirm,luciferase ctr,SENP8 confirm,SENP6 conf,SENP7 confirm,Casp3 SENP sel,SENP luc ctr
Cc1ccc(CNc2ccc3c(c2)ncn3C(C)C)cc1,0,0,0,0,0,0,-,-,-,-,-,-,-
COc1cc2cc(C(=O)N3CCN(Cc4ccc5c(c4)OCO5)CC3)c(=O)oc2cc1OC,0,0,0,0,0,0,-,-,-,-,-,-,-
COc1ccc(C(=O)Nc2cccnc2)cc1,0,0,0,0,0,0,-,-,-,-,-,-,-
O=C(Cc1cccs1)N/N=C\c1ccc([N+](=O)[O-])s1,0,0,0,0,0,0,-,-,-,-,-,-,-
COc1ccc2nc(NC(=O)c3ccoc3C)sc2c1,100.8,22.4,100.5,91.4,0,96.9,41.4,30.1,96.9,99.8,103.1,98.5,96.6
CCc1ccc(C(=O)/C=C/c2cnn(C)c2C)s1,53.8,35.0,0,0,0,0,26.2,52.2,0,0,0,0,0
Cc1ccc(S(=O)(=O)N(C)CC(=O)Nc2nnc(CC(C)C)s2)cc1,0,0,0,0,0,0,-,-,-,-,-,-,-
O=C(Nc1nc2ccccc2[nH]1)c1ccccc1OC(F)F,91,30,91,0,0,84,55,45,87,88,100,95,90
Cc1ccc(C(=O)/C=C/C(=O)O)cc1,0,0,0,0,0,0,-,-,-,-,-,-,-
CCOC(=O)Cn1nc(C)c(NC(=O)COc2ccc(C)c(C)c2)c1C,0,0,0,0,0,0,-,-,-,-,-,-,-
O=C(/C=C/c1cccc(F)c1)OCC(=O)N1CCc2ccccc21,0,-,0,-,0,0,-,-,-,-,-,-,-
CCN(CC)CC(=O)Nc1nc(-c2ccc(Cl)cc2)cs1,0,0,0,0,0,0,-,-,-,-,-,-,-
Cc1cccc(C)c1OCC(=O)Nc1cccc(C(=O)O)c1,68.7,23.4,53.4,0,0,0,35.5,30.1,65.1,63.7,88.2,0,73.8
O=C(Nc1ccc(NC(=O)c2cc3ccccc3o2)cc1)c1ccco1,0,0,0,0,0,0,-,-,-,-,-,-,-
COc1cccc(-c2cc(C(=O)Nc3cccc(O)c3)no2)c1,98.6,17.5,97.2,0,0,94.0,64.3,57.4,88.2,90.5,101.6,91.8,90.0
CN1CCN(c2nc(-c3ccc(C(C)(C)C)cc3)nc3ccccc23)CC1,54,54,0,0,0,0,52,49,0,0,0,0,0
O=C(Nc1nc2ccccc2[nH]1)c1ccccc1F,96,84,99,87,0,97,95,88,0,99,102,98,97
CCc1nnc(NC(=O)c2cccc(OC)c2)s1,0,0,0,0,0,0,-,-,-,-,-,-,-
Cc1nn(-c2ccccc2)c(Cl)c1/C=N/NC(=O)c1[nH]ncc1Br,92.2,33.0,94.7,59.6,0,91.6,45.8,39.2,0,94.5,101.6,95.1,0
O=C(CCCc1ccccc1)Nc1cccc(C(=O)O)c1,88.8,60.7,92.8,0,0,81.9,70.9,74.6,92.7,92.6,100.0,0,92.0
CCCc1ccc(-c2ccc(C(=O)O)cc2)nc1,68.7,50.0,67.4,0,0,59.5,56.3,25.9,69.7,66.3,90.3,73.1,69.5
O=C(c1cccs1)c1ccc(-c2cccs2)s1,95,29,94,0,0,94,61,53,65,96,97,86,0
O=C(/C=C/c1cccs1)Nc1ccncc1,0,0,0,0,0,0,-,-,-,-,-,-,-
COc1ccc2cc(-c3[nH]ncc3CN3CCCN(c4ccccc4)CC3)ccc2c1,0,0,0,0,0,0,-,-,-,-,-,-,-
Cc1ccc(-c2nc3ccc([N+](=O)[O-])cc3[nH]2)cc1,76.0,24.6,72.8,0,0,66.4,41.6,43.4,0,76.9,95.8,64.5,0
SMILES,SENP6 block,HSP90 refold inh,SENP7 inh,Platelet DG rel,SENP8 block-1,SENP8 block-2,HSP90 inh confirm,luciferase ctr,SENP8 confirm,SENP6 conf,SENP7 confirm,Casp3 SENP sel,SENP luc ctr
C=CCOC(=O)c1sc(NC(=O)c2ccc(OC)cc2)nc1C,0,54.6,68.8,0,0,0,60.3,0,0,0,0,0,0
CCOc1ccc2nc(-c3ccccc3)[nH]c2c1,88,19,89,0,0,69,21,13,85,82,94,85,84
COc1ccc([C@@H]2C[C@H]3CN(c4ccccc4)C(=O)[C@]34CCCN24)c(OC)c1OC,0,0,0,0,0,0,-,-,-,-,-,-,-
O=C(O)c1ccc(N/N=C/c2cn(Cc3ccc(F)cc3)c3ccccc23)cc1,51.6,39.9,0,0,0,61.2,39.2,24.6,0,71.6,75.2,0,0
Cc1ccc(-c2nc(-c3ccncc3)no2)cc1C,84.9,21.0,78.0,0,0,79.4,29.0,25.1,53.3,58.4,76.4,65.5,0
CCC(C(=O)NCc1cccnc1)n1nc(C)n2c(cc3occc32)c1=O (stereo unspecified),0,0,0,0,0,0,-,-,-,-,-,-,-
CCOc1ccc(NC(=O)c2[nH]c(C)c(C(C)=O)c2C)cc1,50,19,59,0,0,0,0,0,57,50,81,75,62
O=C(COc1ccc(Br)cc1CO)Nc1ccc(S(=O)(=O)N2CCCC2)cc1,0,-,0,-,0,0,-,-,-,-,-,-,-
CCCSc1ccc2nc(-c3ccccc3)cn2c1,96.3,45.8,98.4,75.3,0,95.8,90.2,82.9,98.3,98.8,102.2,97.0,92.8
O=C(O)c1ccc(N/N=C/c2c(F)cccc2Cl)cc1,97,80,98,0,0,96,82,76,100,101,104,96,99
c1ccc2oc(SCc3nc4ccccc4s3)nc2c1,0,0,0,0,0,0,-,-,-,-,-,-,-
Nc1c(-c2ccccc2)cnn1-c1ccc(C(=O)O)cc1,0,24.6,52.6,0,0,0,42.5,0,0,0,75.6,66.2,60.0
O=C(N/N=C/c1c[nH]c2ccccc12)c1cc(Br)ccc1O,0,0,0,0,0,0,-,-,-,-,-,-,-
